Bioassay records deposited in PubChem by National Center for Advancing Translational Sciences (NCATS).
Most compounds without a hit are left out; they make up all but 9.2% or so of the library.
Rab9 prom act: qHTS Assay for Rab9 Promoter Activators; Huh7 Rab9 promoter-luciferase reporter, luminescence, 24 h; Potency, µM (series often up to 9.22 µM), for the others: at the highest dose activation, negative = inhibition, most hits filed as activators; actives 2.8% (n = 320,000); AID 485297, 2010; also: % of control where 0% means no effect; nearly all actives have a fitted effect of over 60% in size
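Huh7 reporter line, Rab9 promoter upstream of luciferase. Compound exposure 24 h at 37 °C in reduced-serum medium with 10% FBS. Read-out: luminescence.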
FLuc counter: qHTS profiling assay for firefly luciferase inhibitor/activator using purifed enzyme and Km concentrations of substrates (counterscreen for miR-21 project) | actives 6.9% (n = 360,000) | purified FLuc, Km substrates, luminescence inhibition | Potency, µM (series often up to 57.5 µM), inactives show at the top dose activity change, negative = inhibition, usual class: inhibitors | Luciferin 4-monooxygenase (Photinus pyralis), P08659;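 also: plate controls were vehicle for no effect and reference inhibitor for full effect; nearly all actives have a fitted effect of over 55% in size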
Target sequence (P08659 whole entry, looked up): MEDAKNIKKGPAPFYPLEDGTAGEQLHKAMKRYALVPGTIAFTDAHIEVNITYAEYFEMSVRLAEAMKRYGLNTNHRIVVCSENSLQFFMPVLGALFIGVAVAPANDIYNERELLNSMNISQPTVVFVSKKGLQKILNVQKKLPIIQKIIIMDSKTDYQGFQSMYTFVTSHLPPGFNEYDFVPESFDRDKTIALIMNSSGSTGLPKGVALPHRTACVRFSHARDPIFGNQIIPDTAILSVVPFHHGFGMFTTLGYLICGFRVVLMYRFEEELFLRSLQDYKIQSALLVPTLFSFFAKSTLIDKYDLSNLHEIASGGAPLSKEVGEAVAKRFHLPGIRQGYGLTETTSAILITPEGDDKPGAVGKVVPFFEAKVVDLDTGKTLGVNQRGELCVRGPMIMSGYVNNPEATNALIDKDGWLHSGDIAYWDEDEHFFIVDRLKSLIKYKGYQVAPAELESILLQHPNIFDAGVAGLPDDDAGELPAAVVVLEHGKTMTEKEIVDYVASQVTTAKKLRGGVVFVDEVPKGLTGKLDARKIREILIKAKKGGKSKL
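Purified P. pyralis luciferase, 10 nM final, with Km-level 10 uM D-luciferin and 10 uM ATP in 50 mM Tris acetate pH 7.5, 10 mM Mg acetate, 0.01% Tween-20, 0.05% BSA; 6-point qHTS titration about 60 µM downward; luminescence read.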
ELG1 repair inh: qHTS screen for small molecules that inhibit ELG1-dependent DNA repair in human embryonic kidney (HEK293T) cells expressing luciferase-tagged ELG1; HEK293T ELG1-luciferase reporter, luminescence, 16 h; DNA damage induced by 5-fluorouridine; Potency, µM (top dose mostly 46.1 µM), for the others: at the top dose activity change, negative = inhibition, actives largely listed as inhibitors; AID 504467, 2011; actives 2.3% (n = 330,000); also: % is scaled to controls: 0 for no effect and ±100 for the full control effect; nearly all actives have a fitted effect of over 55% in size
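Luminescence from the luciferase reporter, measured 30 min after ONE-Glo reagent at room temperature, was the read-out. Beforehand, 2,000 cells per well were exposed for 16 hr at 37 °C to 5-fluorouridine together with compound or vehicle.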
NPC1 promoter act: qHTS Assay for NPC1 Promoter Activators | Potency, µM (titrated, usually from 9.22 µM), inactives show at the highest dose activation, usual class: activators | actives 2.4% (n = 320,000) | AID 485313, 2010 | Huh7 NPC1 promoter luciferase reporter, 24 h; also: % of control where 0% means no effect; nearly all actives have a fitted effect of over 60% in size
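Luciferase expression driven by the NPC1 promoter was measured in stably transfected Huh7 cells after a 24 h compound incubation, using a luciferase reagent and a luminescence read.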
SMN2 splice enh: qHTS Assay for Enhancers of SMN2 Splice Variant Expression; HEK293 SMN2-luciferase splicing reporter, luminescence, 30-36 h; Potency, µM (titrated, usually from 46.1 µM), without a hit: top-dose activity change, positive = activation, actives largely listed as activators; actives 2.8% (n = 210,000); AID 1458, 2008; also: % of control where 0% means no effect; nearly all actives have a fitted effect of over 55% in size
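qHTS luciferase splicing reporter: luminescence rises when SMN2 exon 7 is included in transfected HEK293 cells. Compound exposure lasted 30-36 h at 37C, with 4.5 mM final sodium butyrate as control, followed by a ONE-Glo read.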
ELG1 genotoxic: qHTS screen for small molecules that induce genotoxicity in human embryonic kidney (HEK293T) cells expressing luciferase-tagged ELG1; AID 504466, 2011; actives 1.3% (n = 330,000); Potency, µM (series often up to 46 µM), without a hit: at the highest dose activity change, positive = activation, usual class: activators; HEK293T ELG1-luciferase reporter, luminescence, 16 h; also: % of control where 0% means no effect; nearly all actives have a fitted effect of over 60% in size
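Genotoxic stress is detected as increased luminescence from luciferase-tagged ELG1 in HEK293T cells, measured with ONE-Glo after a 16 hr treatment at 37 °C.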
* hit, by the source's call; ? = inconclusive; / = no result shown; [ ] = dose if it differs, or a comment. Calls follow the shape of the dose curve; as a rule, active = well fitted curve in the direction sought with a large enough effect; inconclusive = small, poorly fitted or top-dose-only effect, or another doubt; inactive = no such curve, though single readings can be large; an effect the other way counts as inactive or inconclusive. Potency is read from the fitted curve at half-maximal effect.

SMILES | Rab9 prom act | FLuc counter | ELG1 repair inh | NPC1 promoter act | SMN2 splice enh | ELG1 genotoxic
COc1ccccc1NC(=O)CSc1nnc(-c2cccc(Cl)c2)o1 | / | -13% | / | / | / | /
O=C(C1CCC1)N1CCc2cc(S(=O)(=O)N3CCN(c4ccccc4)CC3)ccc21 | / | 1% | / | / | -2% | /
Cc1cc(C)nc(N/N=C/C2=C(N3CCOCC3)C(=C/c3ccccc3)/CC2)n1 | 0% | -2% | 16µM* | 1% | -105% | -15%
COc1cccc(C(=O)N/N=C(/c2ccccc2)c2ccccn2)c1 | -16% | 19µM* | 23% | -18% | -53% | 0%
Cc1ccc(Cl)cc1N(C)C(=O)c1cc2ccc3cccnc3c2[nH]1 | / | -12% | / | / | / | /
Cc1ccc2nc(/C(C#N)=C\c3cc(O)ccc3[N+](=O)[O-])[nH]c2c1 | 0% | 19µM* | 12% | -1% | 3% | 1%
O=C(Nc1ccc2c(c1)OCO2)c1cccs1 | / | 13µM* | / | / | ? | /
O=C(Nc1sc2c(c1C(=O)O)CCC2)c1ccccc1Cl | -1% | ? | -7% | 0% | / | -11%
COc1ccc(NC(=O)C(C)N2Cc3ccccc3C2=O)cc1OC (stereo not given) | / | 1% | / | / | / | /
CC(=O)c1ccc(N2CCN(c3ncnc4onc(C)c34)CC2)cc1 | / | 2% | / | / | / | /
CC(C)(C)S(=O)(=O)c1cnc2c(-c3ccsc3)cnn2c1N | ? | -9% | ? | ? | ? | 9%
O=S(=O)(O)c1cccc2c(N=Nc3ccc(O)c4ncccc34)cccc12 | -2% | 15µM* | -11% | -2% | / | -3%
CCC(CO)Oc1cc(NC(=O)c2ccc(C)cc2)c2ncn(C(C)C)c2c1 (stereo not given) | -5% | -2% | ? | -3% | / | 4%
CCOC(=O)C1CCCN(C(=O)COC(=O)c2cccs2)C1 (stereo not given) | / | / | ? | / | / | 6%
COCCNC(=O)/C(C#N)=C/c1cc(C)n(C2CCCCC2)c1C | 0.79µM* | 3µM* | ? | 1.8µM* | 6.3µM* | 1%
Cc1ccc(C(=O)NCC(=O)OCC(=O)NCCNC(=O)COC(=O)CNC(=O)c2ccc(C)cc2)cc1 | 0% | 8% | 0% | -5% | / | 3%
CC1CCN(C(=O)Cn2nnc(-c3cccs3)n2)CC1 | 2.2µM* | ? | ? | 3.5µM* | / | ?
CC(C)CNC(=O)C(=O)N/N=C/c1cccs1 | ? | ? | ? | ? | 3% | ?
COC(=O)c1ccc(CSc2nnc3c(n2)[nH]c2ccccc23)cc1 | -4% | -1% | 11% | -2% | / | 1%
ClC(=C\c1ccccc1)/C=N/N1CCN(c2ccccn2)CC1 | ? | ? | ? | 3.2µM* | 14µM* | 9.2µM*
CC(C)C[C@@H](CSc1ccc(Br)cc1)N1CCN(CC(C)C)CCC1=O | 20% | 15µM* | ? | ? | / | 5%
Cc1ccc(N2CC(NC(=O)c3ccco3)CC2=O)cc1C (stereo not given) | / | -6% | / | / | / | /
Brc1ccc(C2=Nn3c(nnc3-c3n[nH]c4c3CCC4)SC2)cc1 | -11% | 3%[2.3 µM] | -3% | -27% | 22µM* | ?
Cc1cc(/C=C2/SC(=O)NC2=O)c(C)n1-c1ccc(N2CCOCC2)cc1 | -4% | -6% | ? | 8% | -25% | -1%
Cn1c(O)c(N=Nc2ccccc2)c2ccccc21 | -2% | 27µM* | 1% | -1% | / | 3%
SMILES | Rab9 prom act | FLuc counter | ELG1 repair inh | NPC1 promoter act | SMN2 splice enh | ELG1 genotoxic
O=C(Nc1nc(=O)n(C(=O)C2CC2)s1)c1ccccc1 | 1% | ? | -15% | -5% | 0% | -3%
Cc1nc(NCc2ccco2)c2c3c(sc2n1)CCC3 | 14% | 2% | -28% | -14% | 22µM* | 1%
O=C(N/N=C/c1ccoc1)c1ccc(Br)cc1 | 15% | 15µM* | 27% | 6% | / | 18%
CCOc1ccc(NC(=O)CN(C)C(=O)c2cc(S(=O)(=O)N3CCCCC3)ccc2C)cc1OCC | 0% | -1% | -20% | -3% | / | 1%
CCN(C(=O)c1cnc(NC(C)C)cc1C(F)(F)F)c1ccc(Cl)cc1 | 0% | -2% | 18µM* | 2% | / | -15%
Cc1ccc(-n2cc(CN3CCCN(C=O)CC3)c(-c3ccc(F)cc3)n2)cc1 | -3% | ? | 23µM* | -4% | / | -1%
CCCCn1c(=O)n(C)c(=O)c2c(C(F)(F)F)cc(-c3ccncc3)nc21 | -5% | -1% | 15µM* | -1% | 21% | -6%
COc1ccc(/C=C(\C#N)c2nc3ccccc3[nH]2)cc1O | ? | 9.5µM* | ? | ? | / | ?
O=C(c1cnc2c(c1)COc1ccccc1-2)c1ccccc1O | / | ? | / | / | -2% | /
CCc1ccc(NC(=O)c2ccccc2NC(=O)C2CCCO2)cc1 (stereo not given) | 3.5µM* | 17µM* | ? | 3.5µM* | 13µM* | 12µM*
CS(=O)(=O)Nc1cccc(C2=NN(S(C)(=O)=O)C(c3ccc4c(c3)OCO4)C2)c1 (stereo not given) | ? | 17µM* | ? | 17% | 11µM* | 14%
COC(=O)[C@@H](NC(=O)O[C@@H]1C(=O)c2cc(OC)ccc2O[C@H]1c1ccc(OC)c(Br)c1)C(C)C | / | / | / | / | 12% | /
CC1CCCC(NC(=O)COC(=O)COc2ccc(Br)cc2)C1C (stereo not given) | / | / | 24% | / | / | 6%
COc1ccc(C)cc1S(=O)(=O)Nc1cccnc1 | 12% | -3% | 0% | 8% | 0% | 1%
CC(C)N(C(=O)N1CCC(c2nc(-c3ccncc3)no2)CC1)C(C)C | -9% | 2% | 16µM* | 1% | -90% | ?
Cc1c2cnn(-c3ccccc3)c(=O)c2c(C)n1CCCC(=O)Nc1cc(F)ccc1F | / | -6% | / | / | -3% | /
CCOC(=O)c1sc2nc(C)nc(NCc3ccc(Cl)cc3)c2c1C | -7% | 1% | 12µM* | -5% | / | -6%
O=C(Cc1ccc(Cl)cc1)Nc1nnc2n1CCS2 | / | -1% | / | / | / | /
